Assay outcomes as filed in PubChem BioAssay.
Efflux pump inh: antifungal efflux pump inhibition, Nile Red retention | S. cerevisiae Candida pump triplex | inhibition, % at 10 µM | 0.44% of 330,000 active | AID 485275;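 active = plate passing quality check with inhibition over a set limit, or well fluorescence over plate mean plus 4 SD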;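 note: Nile Red retained in pooled yeast measured as flow cytometry median fluorescence; 0% = buffer negative control and 100% = Enniatin B positive control; higher means more Nile Red kept so more efflux inhibition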
ATG4B inh: ATG4B (human) cysteine protease inhibition | 0.51% of 340,000 active | AID 504462 | Q9Y4P1 | inhibition, % at 8.33 µM | ATG4B cleavage of LC3-PLA2, NBD-HPC fluorescence, 1 h; in the data active = inhibition above about 40%
Target sequence (Q9Y4P1 whole entry, looked up): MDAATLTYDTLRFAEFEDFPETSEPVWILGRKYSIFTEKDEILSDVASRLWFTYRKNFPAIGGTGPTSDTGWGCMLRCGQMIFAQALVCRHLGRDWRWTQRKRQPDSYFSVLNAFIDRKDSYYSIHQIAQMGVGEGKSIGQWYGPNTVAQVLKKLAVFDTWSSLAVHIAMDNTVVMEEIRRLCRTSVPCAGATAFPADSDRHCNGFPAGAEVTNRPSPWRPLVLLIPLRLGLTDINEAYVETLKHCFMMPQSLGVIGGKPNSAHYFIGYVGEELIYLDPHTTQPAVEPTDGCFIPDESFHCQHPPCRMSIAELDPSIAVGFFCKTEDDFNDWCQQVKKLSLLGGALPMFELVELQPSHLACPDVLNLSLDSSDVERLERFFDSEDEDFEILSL
AI-2 QS mod: modulates the Vibrio harveyi AI-2 quorum sensing system; Vibrio harveyi JMH597 AI-2 luminescence/OD600 ratio, 9 h; active compounds read low; strain lacks LuxN and CqsS sensors; 0 = neutral-control median; activity change, % at 7.5 µM; 0.4% of 300,000 active; AID 2094; in the data active = activity change below about -75%, passing the limit was not always enough;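 note: luminescence divided by OD600 gain over 9 h not by final OD600 alone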
V-ATPase pH: regulators of yeast V-ATPase proton transport | response, % at 10 µM | 0.37% of 350,000 active | S. cerevisiae, pHLuorin cytosolic pH fluorescence; in the data active = response mostly above about 7.3%, no sharp cut-off; inactive = mostly below about 5.4%; note: actives read high
Mot1-301 SUMO: SUMOylation pathway inhibition by Mot1-301 growth rescue; S. cerevisiae Mot1-301 growth rescue, ATP luminescence, 38.5C; percent above DMSO median, 100 means doubled; 1% of 320,000 active; AID 2716; growth rescue, % at 18.8 µM;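 active = every valid replicate shows activation above 250% relative to neutral control wells; inactive = the rest, any valid replicate at or below 250%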;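 note: OY570 slx delta 5 strain wells were the positive control but not used for scaling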
Cmpd fluor yeast: counter-screen for efflux pump inhibitors: compound fluorescence. fluorescence ratio to DMSO, % at 10 µM. 4% of 1,700 active. S. cerevisiae AD/pABC3, flow cytometry. shares compounds with Efflux pump inh;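 active = fluorescence ratio to DMSO above its plate's cutoff, the plate mean ratio plus 5 SD, cut at about 210% in these data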;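 note: unstained yeast with no Nile Red so the signal is compound autofluorescence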
Mdr1 pump inh: blocks the Candida albicans Mdr1 efflux pump in yeast; shares compounds with Efflux pump inh; S. cerevisiae AD/CaMDR1, Nile Red efflux, flow cytometry; inhibition, % at 10 µM; 1% of 1,700 active; AID 588518; in the data active = inhibition above about 26%;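 note: 0% = DMSO vehicle and 100% = reference inhibitor; higher means more Nile Red retained so more efflux inhibition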
Cdr2 pump inh: inhibitors of Candida albicans Cdr2 efflux pump; shares compounds with Efflux pump inh; S. cerevisiae AD/CaCDR2, Nile Red retention, flow cytometry; Nile Red retention ratio vs DMSO, % at 10 µM; 4% of 1,700 active; AID 588520; in the data active = Nile Red retention ratio vs DMSO above about 190%;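 note: higher ratio means more blocking of Cdr2 efflux of the dye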
CaCdr1 efflux inh: Candida Cdr1 efflux pump inhibition | shares compounds with Efflux pump inh | S. cerevisiae AD/CaCDR1, Nile Red efflux, flow cytometry | inhibition, % at 10 µM | 1% of 1,700 active;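 active = inhibition above the screen-wide mean plus twice its standard deviation, cut at about 32% in these data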
The depositor's hits bear a star; nt = not tested or not shown. Hits are enriched below; roughly 2.5% of the tested compounds scored in any of these assays.

SMILES	Efflux pump inh	ATG4B inh	AI-2 QS mod	V-ATPase pH	Mot1-301 SUMO	Cmpd fluor yeast	Mdr1 pump inh	Cdr2 pump inh	CaCdr1 efflux inh
O=C(CCSc1nc(-c2ccco2)cc(C(F)(F)F)n1)N1CCN(c2ccccc2)CC1	0.5*	-5	32	-2	-9	105	0	106	0
O=C(COC(=O)c1ccc(F)cc1F)NCCNC(=O)COC(=O)c1ccc(F)cc1F	0	-3	19	-3	-7	nt	nt	nt	nt
CCSc1nnc(NC(=O)c2cccc(S(=O)(=O)N(C)c3ccccc3)c2)s1	0	-10	17	-1	10	nt	nt	nt	nt
C=CCn1cc(/C=C/c2cc[n+](C)cc2)c2ccccc21	1	-12	-4	1	-22	289*	0	114	0
O=C(COC(=O)/C=C/c1cccc(C(F)(F)F)c1)Nc1ccc(Cl)cn1	0.6*	-8	nt	1	14	102	0	92	0
CCCCOC(=O)c1ccc(NC(C)=O)cc1	0.6*	4	-9	0	-12	103	0	106	0
O=C(CCl)Nc1ccc(-c2ccccc2)cc1	0	4	-14	2	282	nt	nt	nt	nt
Cc1nn(C)c(Sc2ccccc2N)c1[N+](=O)[O-]	0.9*	-12	18	-1	-5	105	0	106	0
Cc1ccc(C(=O)N2CCC3(CC2)Oc2ccc(Cl)cc2C(=O)C32CC(c3ccccc3)=NO2)s1 (configuration not stated)	0	-2	10	4	-8	94	0	91	0
O=C(NCCc1ccc(Cl)cc1Cl)c1cncc(Br)c1	0	-3	6	0	4	nt	nt	nt	nt
CCCCc1nnc(NC(=O)COc2ccc3c(C)cc(=O)oc3c2)s1	0	nt	8	nt	267	100	0	100	0
O=C(Nc1cccc(S(=O)(=O)N2CCCCCC2)c1)C1CCN(C(=O)c2ccc(F)cc2)CC1	0	2	3	-2	-1	nt	nt	nt	nt
Cc1cc(C)n2nc(C(=O)OCC(=O)Nc3ccc(F)cc3F)nc2n1	0	-2	30	-4	-7	nt	nt	nt	nt
O=C(NC1CCCC1)C(c1ccncc1)N(C(=O)c1ccco1)c1ccccc1 (configuration not stated)	0.6*	5	-9	2	3	98	0	108	0
Cc1nn(-c2ccccc2)c(Cl)c1C(=O)NNC(=O)c1ccccc1O	-1	-1	nt	3	-5	nt	nt	nt	nt
CCOC(=O)c1c(/N=C/C2=C(O)CCCC2=O)sc2c1CCCC2	0	26	-11	0	16	nt	nt	nt	nt
Cc1ccc(-n2c(Cc3cccs3)nnc2SCC(=O)Nc2ccc(F)c(F)c2)cc1	0	28	9	2	27	100	0	95	0
Cc1ccc(N=C2NC(=O)/C(=C/c3cn(C)c4ccccc34)S2)cc1C	0	8	nt	0	-2	nt	nt	nt	nt
O=S(=O)(NC1CCc2ccccc21)c1ccc(S(=O)(=O)N2CCCC2)cc1 (configuration not stated)	0	17	29	-2	416	nt	nt	nt	nt
CC(=O)Nc1ccc(N2CCc3c(C)c(C#N)c4nc5ccccc5n4c32)cc1	0	nt	24	nt	4	nt	nt	nt	nt
Cc1ccc(CC2CC(=O)N(Cc3ccco3)C2=O)cc1 (configuration not stated)	1.2*	-4	5	-3	266	108	0	110	0
O=C(C[n+]1ccccc1)N/N=C/c1cc(Br)ccc1O	0	6	6	3	-19	nt	nt	nt	nt
FC(F)(F)c1cc(-c2ccco2)nc(NCc2ccccc2)n1	0	37	17	9	5	nt	nt	nt	nt
O=C(Nc1ccc(CN2CCOCC2)cc1)c1cccs1	-1	-2	1	-1	-10	nt	nt	nt	nt
CC(C)C1Cc2[nH]c(=O)c(C(=O)O)cc2CO1 (configuration not stated)	0	1	23	2	134	nt	nt	nt	nt
SMILES	Efflux pump inh	ATG4B inh	AI-2 QS mod	V-ATPase pH	Mot1-301 SUMO	Cmpd fluor yeast	Mdr1 pump inh	Cdr2 pump inh	CaCdr1 efflux inh
Cc1ccc(S(=O)(=O)N(C)C)cc1NC(=O)CSc1nc2ncc(Cl)cc2[nH]1	nt	-11	nt	2	nt	nt	nt	nt	nt
O=S(=O)(Nc1ccc(-c2ccc(N3CCOCC3)nn2)cc1)c1ccc(Cl)c(Cl)c1	0.8*	-7	40	2	342	102	0	114	0
COc1cccc(/C=N/NC(=O)c2ccc(-n3cnnn3)cc2)c1	nt	-2	nt	-3	nt	nt	nt	nt	nt
CCc1ccc(NC(=O)CN2C(=O)CC(C)S(=O)(=O)c3ccccc32)cc1 (configuration not stated)	0	-13	-4	1	-7	nt	nt	nt	nt
N#C/C(=C/c1ccc(Br)s1)C(=O)NCCc1c[nH]c2ccccc12	5.5*	6	-4	-4	5	111	0	91	0
CCCCn1c(N)c(N(CCOC)C(=O)c2ccc(S(=O)(=O)N3CCCCCC3)cc2)c(=O)[nH]c1=O	0	-3	9	3	5	nt	nt	nt	nt
COc1ccc(OC)c(NC(=O)/C=C/c2ccccc2[N+](=O)[O-])c1	0	16	33	-1	1	nt	nt	nt	nt
O=C(NC(=S)Nc1ccc2[nH]c(=O)[nH]c2c1)c1cncc(Br)c1	0.8*	-4	11	0	-6	103	0	101	0
O=Nc1c2cc3ccccc3[nH]c-2c2ccccc12	nt	-17	nt	4	nt	nt	nt	nt	nt
Cc1cc(NC(=O)CCC(=O)N(Cc2ccco2)C(C(=O)NC2CCCCC2)c2cccs2)no1 (configuration not stated)	0	-9	12	-3	-14	nt	nt	nt	nt
CCOC(=O)N1CCN(C(=S)NC(=O)c2ccc(F)c(F)c2)CC1	1.6*	0	-18	0	3	95	0	104	0
CCCCOc1ccc(C(=O)N/C(=C\c2ccc([N+](=O)[O-])cc2)C(=O)OCc2ccco2)cc1	0.4*	-3	43	3	-20	155	2	116	0
O=C(CN1CCN(S(=O)(=O)c2ccccc2F)CC1)Nc1ccccc1C(=O)c1ccccc1	0.5*	-3	-15	-2	2	111	0	98	0
Cc1cc(=O)oc2cc(OCC3CC(c4ccc(Br)cc4)=NO3)ccc12 (configuration not stated)	0	-8	nt	3	6	nt	nt	nt	nt
CCOC(=O)c1c(C)[nH]c(C)c1C(=O)COC(=O)/C=C/c1ccc(Cl)cc1	8.3*	-9	31	1	-26	102	0	101	0
NC(=O)NC(=O)COC(=O)CCCSc1nc2ccccc2s1	0	2	12	-2	17	nt	nt	nt	nt
